According to PubChem BioAssay AID1159580 (chemical genetic matrix, 2015):
“And” between values parts separate entries of the source, which are not always exact repeats. Equal values may be shown once. About 2,000 (36%) of roughly 5,500 compounds were called active. About 18% were inconclusive and are not listed. Rule as the data show it: active = normalized growth mostly below about 0.91 (no sharp cut-off); inconclusive = no clear call, values can overlap the other calls; inactive = mostly above about 0.92. This is one part of the list.

Assay: chemical genetic growth profiling, strain panel (AID 1159580);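 also: tested at 20 µM; growth read once vehicle control cultures reached saturation at 30 °C; 1 = growth at the plate median or of vehicle wells; lower values mean less growth of the strain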
Conditions: S. cerevisiae deletion strains, growth OD

Measured: normalized growth

NCCCCN
inactive: locus YAL013W, strain DEP1, stronger effect = lower value 1.02 | locus YAL040C, strain CLN3, stronger effect = lower value 1.07 | locus YBR021W, strain FUR4, stronger effect = lower value 1.02 | locus YBR229C, strain ROT2, stronger effect = lower value 1 | locus YCL029C, strain bik1, stronger effect = lower value 0.99 | locus YCL061C, strain MRC1 (second series), stronger effect = lower value 0.999 | locus YDL035C, strain GPR1, stronger effect = lower value 1.04 | locus YDL074C, strain BRE1, stronger effect = lower value 1.01 | locus YDL101C, strain DUN1, stronger effect = lower value 1.01 | locus YDL185W, strain tfp1, stronger effect = lower value 1.02 | locus YDL192W, strain arf1, stronger effect = lower value 1.01 | locus YDR101C, strain arx1, stronger effect = lower value 0.971 | locus YDR150W, strain NUM1, stronger effect = lower value 1.01 | locus YDR162C, strain NBP2, stronger effect = lower value 1.04 | locus YDR318W, strain mcm21, stronger effect = lower value 1.01 | locus YDR363W, strain ESC2, stronger effect = lower value 1.03 | locus YDR388W, stronger effect = lower value 1.01 | locus YDR502C, strain sam2, stronger effect = lower value 0.994 | locus YEL061C, strain CIN8, stronger effect = lower value 1.01 | locus YER002W, strain NOP16, stronger effect = lower value 1 | locus YER110C, stronger effect = lower value 1.01 | locus YER155C, strain BEM2, stronger effect = lower value 1.01 | locus YER167W, strain BCK2, stronger effect = lower value 1.02 | locus YGL078C, strain dbp3, stronger effect = lower value 0.995 | locus YGL086W, strain mad1, stronger effect = lower value 0.985 | locus YGL248W, strain PDE1, stronger effect = lower value 1 | locus YGR078C, strain PAC10, stronger effect = lower value 0.999 | locus YGR135W, strain pre9, stronger effect = lower value 1.06 | locus YGR229C, strain SMI1, stronger effect = lower value 1.02 and 1.01 | locus YGR252W, strain gcn5, stronger effect = lower value 1.04 | locus YHR030C, strain SLT2, stronger effect = lower value 1 and 0.949 | locus YHR079C, strain IRE1 (second series), stronger effect = lower value 1 | locus YHR079C, strain IRE1, stronger effect = lower value 0.969 | locus YHR094C, strain hxt1, stronger effect = lower value 1.01 | locus YHR129C, strain ARP1, stronger effect = lower value 1.01 | locus YHR200W, strain rpn10, stronger effect = lower value 1 | locus YIL066C, strain RNR3, stronger effect = lower value 1.01 | locus YIL073C, strain SPO22, stronger effect = lower value 1.11 | locus YIL125W, strain kgd1, stronger effect = lower value 0.997 | locus YIR030C, strain dcg1, stronger effect = lower value 0.999 | locus YJL095W, strain BCK1, stronger effect = lower value 1.01 and 0.994 | locus YJL134W, strain LCB3, stronger effect = lower value 1.01 | locus YJL168C, strain set2, stronger effect = lower value 1.01 | locus YJL187C, strain SWE1 (second series), stronger effect = lower value 1.01 | locus YJR043C, strain POL32, stronger effect = lower value 1 | locus YJR066W, strain TOR1, stronger effect = lower value 0.93 | locus YJR075W, strain HOC1, stronger effect = lower value 1.01 | locus YKL009W, strain mrt4, stronger effect = lower value 0.99 | locus YKL068W, stronger effect = lower value 0.999 | locus YKL085W, strain MDH1 (second series), stronger effect = lower value 1 | locus YKL085W, strain MDH1, stronger effect = lower value 1 | locus YKL190W, strain CNB1, stronger effect = lower value 0.999 | locus YKR001C, strain vps1, stronger effect = lower value 1 | locus YLR039C, strain RIC1, stronger effect = lower value 1.05 | locus YLR058C, strain SHM2, stronger effect = lower value 1.01 | locus YLR102C, strain apc9, stronger effect = lower value 1 | locus YLR113W, strain HOG1, stronger effect = lower value 1.01 | locus YLR262C, strain YPT6, stronger effect = lower value 1.06 | locus YLR268W, strain sec22, stronger effect = lower value 0.996 | locus YLR330W, strain CHS5, stronger effect = lower value 1.01 | locus YLR342W, strain FKS1 (second series), stronger effect = lower value 1.07 | locus YLR371W, strain rom2, stronger effect = lower value 1 | locus YLR418C, strain cdc73, stronger effect = lower value 1.03 | locus YML016C, strain PPZ1, stronger effect = lower value 1 | locus YML032C, strain rad52, stronger effect = lower value 0.992 | locus YML124C, strain tub3, stronger effect = lower value 1 | locus YMR078C, strain ctf18, stronger effect = lower value 1 | locus YMR223W, strain ubp8, stronger effect = lower value 1.05 | locus YMR307W, strain GAS1, stronger effect = lower value 1.07 and 1.01 | locus YNL067W, strain RPL9B, stronger effect = lower value 1 | locus YNL128W, strain TEP1, stronger effect = lower value 1.01 | locus YNL153C, strain GIM3, stronger effect = lower value 1 | locus YNL175C, strain NOP13, stronger effect = lower value 1 | locus YNL183C, strain NPR1, stronger effect = lower value 0.961 | locus YNL197C, strain WHI3, stronger effect = lower value 1 | locus YNL224C, strain SQS1, stronger effect = lower value 1 | locus YNL233W, strain BNI4, stronger effect = lower value 1.01 | locus YNL250W, strain rad50, stronger effect = lower value 1.03 | locus YNL271C, strain bni1, stronger effect = lower value 1.01 | locus YNL298W, strain CLA4, stronger effect = lower value 1.01 | locus YNL307C, strain MCK1, stronger effect = lower value 1.02 | locus YNR052C, strain pop2, stronger effect = lower value 1 | locus YOL012C, strain htz1 0.897 | locus YOL147C, strain pex11, stronger effect = lower value 1.01 | locus YOR061W, strain CKA2, stronger effect = lower value 1 | locus YOR069W, strain VPS5, stronger effect = lower value 1.01 | locus YOR083W, strain WHI5 (second series), stronger effect = lower value 1.01 | locus YOR136W, strain idh2, stronger effect = lower value 0.992 | locus YOR144C, strain elg1, stronger effect = lower value 1 | locus YOR184W, strain ser1, stronger effect = lower value 1 | locus YOR231W, strain MKK1, stronger effect = lower value 0.957 | locus YOR316C, strain cot1, stronger effect = lower value 1 | locus YPL055C, strain LGE1, stronger effect = lower value 0.99 | locus YPL241C, strain CIN2, stronger effect = lower value 1.01 | locus YPL256C, strain CLN2, stronger effect = lower value 0.958 | locus YPR119W, strain clb2, stronger effect = lower value 0.994 | locus YPR141C, strain kar3, stronger effect = lower value 1 | locus YPR163C, strain tif3, stronger effect = lower value 1.01 | locus YPR167C, strain met16, stronger effect = lower value 1 | strain wtn01, stronger effect = lower value 0.995
